PubChem BioAssay AID1508600 (Functional Genomics Laboratory (NCATS/FGL), 2020)
Out of some 53,000 sequences screened, about 3,700 (7%) were called active. The sample as a whole holds a higher share of actives than the screen did. Unmarked numbers belong to inactive results.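 How the source made its calls: active means gene knockdowns whose robust z-score for IL-1 alpha signal is at least 2 or at most -2, so actives lie on both sides; inactive means the rest.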

test: Components of the Cytosolic LPS Sensing Pathway: Gene Identification via Genome-wide siRNA Screen; details: RAW264.7 macrophages, IL-1a HTRF, actives lie on both sides, screened at 100 nM (by protocol), cells primed 5 h with Pam3CSK4 first;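 further: robust z of the log signal after scaling to non-targeting control siRNA wells of the plate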
Procedure, shortened: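 RAW264.7; siRNA 100 nM final, RNAiMAX, 48h 37 degrees C; Pam3CSK4 5 h; LipidA + TransIT-TKO 24 h; IL-1a HTRF; CellTiter-Glo viability; robust z vs negative-control median.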

Sequence | z-score
GGCCCAACACCUUUAUCAUTT against Akt1 | 2.77 (active)
GGCUUUGCUACUUGGGAUATT against Wdr86 | 3.16 (active)
GGAAAACCUACCGAAGUUATT against Irf3 | 2.79 (active)
GGAAAAGUCCAAGUUUGAATT against Hmgb2 | -0.104
CCAUUACAUCCAUUUGAUUTT against Cfap206 | 0.328
GGCACCCUCAAGAAAGCGUTT against Nol6 | -1.34
GUUGUCCUCUUUGUCAUCATT against Olfr502 | -3.63 (active)
GGUCUCUGUUGCUUUGACUTT against Tgoln1 | 4.13 (active)
CCACAGGUUACAACAUAAATT against Pign | -1.45
GGACAAGGAGUAUUAUGUGTT against Nrxn3 | -0.372
GCAGUAGAUCCUGAUUUUGTT against Cdh12 | -0.382
GGAUAACCCUAAGUUUAUGTT against Clu | 0.753
GGAGCUUCGUGGAUAAGAGTT against Padi3 | -1.79
GCCUUAACUAUAGUCCAGATT against Scn7a | -0.928
GGACCCUGCUUUUUAAAAATT against Harbi1 | 0.293
GGAGUUCACGGAUCUUGAGTT against Ppp1r37 | 0.226
GGCAUGGAAGGCUAAACAGTT against Slc25a17 | -1.98
GGUUUGAGAAUUUGAAGGUTT against Map2k3os | 0.273
CCCACUUAUAUAUGUAGUUTT against Wdyhv1 | 0.282
GGCGAGAAGGAAAUGUACATT against Arpc3 | 2.62 (active)
CCAUUCCAGUUAUGUCAAUTT against Pus3 | -1.06
GGCGCAUUACCAGAGCUUCTT against Tnpo2 | -0.425
GGUCAAAAUAGAAGGAGUATT against Klhl4 | 0.124
GGUCGUGUACUCGUUCAGUTT against Pcdh10 | 2.04 (active)
CCAUGUGCUGUGCACUACGTT against Chst14 | 0.358
GGAGAAAUGAAGAUUGUGGTT against Tmem218 | -2.31 (active)
GGAGCACUAUGAUGAGUUCTT against U2af1 | -0.452

Sequence | z-score
GCUCCAAAUUAAAUUUUGCTT against Irf9 | 0.768
GGAACAAGAAACCACAAUGTT against Agpat1 | 0.281
CGCUCUCUCUACAAAGGAUTT against A230052G05Rik | 0.984
GCCAAAACAUUUCAGAGCCTT against Hemk1 | -0.000768
GGACAGACAAAUACAAGAGTT against Tmco1 | 0.428
CCAUUAAAAACCCAGAGGATT against Lyve1 | 0.0705
GGUGUUUAAGGAUGAACAATT against L3mbtl3 | 0.104
GGAUCACUCUAAUUCAGAUTT against Fcamr | 1.93
GCGCGAUUCAGAGGUUUCATT against Raver2 | 0.238
CCGCACAAGAGGUAGAUACTT against Ddx5 | -2.56 (active)
GGCCAUGGAAAAAUCUCAGTT against Dtna | 0.557
GGAACAGUCCUACUGAUAUTT against Cdkn1a | -0.271
CGAAAUCCUAGUUUCGUCCTT against Spns1 | 3.29 (active)
GCCCUACCAAAAGGAUGAUTT against Cfap300 | -2.02 (active)
GGCAACUGGAGAUGUGUGUTT against Lpgat1 | -0.361
GGAAGCAUUCCAAUGGUAGTT against Cyp2c39 | -0.532
CCGGAAAUUUUCUUUGCCCTT against Sec23ip | -1.12
GGAGUGAAGGUUCAGAUCCTT against Asic2 | 3.1 (active)
GGGUUAUAGGUGUGUGUGCTT against Gemin6 | -0.389
GGUGCUGAUGAAGUUCAUGTT against Ap1b1 | 1.47
GGUGAAAUUCUGAAUGAAATT against Gatb | -0.0515
AUGGGAGAAUCAGCAGAACTT against Set | -2.77 (active)
CCCGAAGAGCAAAAAAGAUTT against 1110004F10Rik | -1.5
CCAUGUUUUUAUAGCUCUUTT against Sidt2 | 1.49
GGAAAAACGAUACUUGAUUTT against Gria3 | -0.751
CCAGGGUGGUCUUUUGAAGTT against Eif1 | -1.66
CCCAAAUUGAUCCUAGCCUTT against Prkar1b | 0.307
